Bioassay records deposited in PubChem by NMMLSC.
VLA-4 allo ag – allosterically activates the human VLA-4 integrin. P13612. Jurkat cells, LDV-FITC binding, flow cytometry. activation, % at 10 µM (by protocol). 24,000 tested, under 10 active;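 active means fluorescent ligand binding to cells raised by more than 40% of the manganese-induced maximum; inconclusive means compound's own fluorescence above 85% of the ligand control signal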
Target sequence (P13612 whole entry, looked up): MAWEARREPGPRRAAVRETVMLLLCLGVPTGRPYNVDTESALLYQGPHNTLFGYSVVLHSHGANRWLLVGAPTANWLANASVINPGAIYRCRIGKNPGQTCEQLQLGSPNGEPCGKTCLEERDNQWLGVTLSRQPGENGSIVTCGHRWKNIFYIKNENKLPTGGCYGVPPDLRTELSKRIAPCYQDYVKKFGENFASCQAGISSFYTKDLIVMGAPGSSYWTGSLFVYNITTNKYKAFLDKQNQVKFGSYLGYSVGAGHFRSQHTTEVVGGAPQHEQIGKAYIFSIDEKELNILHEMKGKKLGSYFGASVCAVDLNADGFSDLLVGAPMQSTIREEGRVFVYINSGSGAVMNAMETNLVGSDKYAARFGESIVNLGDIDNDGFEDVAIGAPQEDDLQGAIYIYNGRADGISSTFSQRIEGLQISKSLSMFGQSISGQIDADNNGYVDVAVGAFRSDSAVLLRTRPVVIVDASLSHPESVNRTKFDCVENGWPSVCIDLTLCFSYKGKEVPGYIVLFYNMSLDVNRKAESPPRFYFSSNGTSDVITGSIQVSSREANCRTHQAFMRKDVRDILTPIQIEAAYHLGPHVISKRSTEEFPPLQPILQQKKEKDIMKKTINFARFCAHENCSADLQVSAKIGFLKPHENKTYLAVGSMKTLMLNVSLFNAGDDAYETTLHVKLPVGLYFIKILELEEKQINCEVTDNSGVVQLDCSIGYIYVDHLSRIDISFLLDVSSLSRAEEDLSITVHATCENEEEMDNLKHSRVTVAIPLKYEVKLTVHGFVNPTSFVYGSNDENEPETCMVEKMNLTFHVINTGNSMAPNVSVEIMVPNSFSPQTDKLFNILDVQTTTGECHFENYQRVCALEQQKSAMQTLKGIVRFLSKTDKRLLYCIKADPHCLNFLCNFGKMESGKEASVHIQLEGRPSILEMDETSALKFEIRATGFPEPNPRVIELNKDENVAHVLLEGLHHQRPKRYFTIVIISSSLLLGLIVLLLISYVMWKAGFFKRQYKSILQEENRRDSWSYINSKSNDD
Autofluor Jurkat – compound fluoresces in Jurkat cells, VLA-4 screen interference. AID 576. compound autofluorescence, flow cytometry; hits give high values; 1 = vehicle-only cell background. fluorescence ratio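 (tested at 10 µM compound in the well)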. actives 0.61% (n = 24,000);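 active means fluorescence ratio above 2.44, which is 1 plus 3 SD of all ratios; inconclusive means signal too bright to measure linearly, ratio around 10 or more; inactive means fluorescence ratio below 2.44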;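 further: green fluorescence of cells measured with 488 nm excitation and 530 nm emission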
QS inhibitor – S. aureus quorum sensing inhibition. S. aureus RN6390 RNAIII-GFP reporter, AIP-induced, flow cytometry 3 h. inhibition, % at 2 µM. actives 0.3% (n = 24,000). AID 527;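 active means share of bacteria positive for the green fluorescent reporter and its mean brightness both inhibited by 50% or more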
Proteasome disasm – blocks ATP-dependent breakdown of the yeast 26S proteasome. anti-FLAG beads, GFP-proteasome disassembly, flow cytometry. inhibition of disassembly, % (concentration not given with the values). actives 0.2% (n = 24,000);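 active means inhibition of disassembly above about 33%, limit read from the data; inconclusive means likely self-fluorescent, control bead median signal at least 40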;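 further: higher percent means more bead fluorescence retained so stronger block of disassembly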
VLA-4 antagonist – blocks LDV-FITC ligand binding to Mn2+-activated human VLA-4 integrin; P13612; Jurkat cells, LDV-FITC binding with Mn2+, flow cytometry; 100% = Mn2+-driven binding gain fully reversed; inhibition, % at 10 µM (by protocol); actives 0.2% (n = 24,000);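 active means inhibition above 50%; inconclusive means compound itself fluorescent, judged against control cell fluorescence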
A number is an active result; n = inactive; u = inconclusive; x = no result given. Most compounds without a hit are left out; they make up all but 1.2% or so of the library.

SMILES | VLA-4 allo ag | Autofluor Jurkat | QS inhibitor | Proteasome disasm | VLA-4 antagonist
c1ccc2c(c1)nc(NCC1CCCO1)c1nnnn12 (stereo not drawn) | u | 5.01 | n | n | u
COc1ccc(N(CC(=O)Nc2nc3ccc(C)cc3s2)S(=O)(=O)c2c(C)nn(C)c2C)cc1 | n | n | 66.5 | n | n
O=C(COC(=O)c1cncc(Br)c1)NCCC1=CCCCC1 | n | n | n | n | n
Cc1nc(SCC(=O)c2c[nH]c3ccccc23)n[nH]1 | u | 3.39 | n | n | u
COC(=O)c1ccc2c(c1)N(Cc1nc(-c3ccc(Cl)cc3)oc1C)C(=O)C1CCCN21 (stereo not drawn) | n | n | n | 137.8 | n
Cc1ccc(C)c(N2CCN(S(=O)(=O)c3c(C)noc3/C=C/N(C)C)CC2)c1 | n | n | n | 48.8 | u
COc1ccc(C2C(C(C)=O)=C(C)N=c3s/c(=C/c4ccc5c(c4)OCO5)c(=O)n32)cc1 (stereo not drawn) | n | n | n | n | n
CCc1nnc(NC(=O)c2ccc(S(=O)(=O)N(CCOC)CCOC)cc2)o1 | u | 3.61 | n | n | u
CCOC(=O)C1CCCn2c1nc1sc3c(c1c2=O)CCCC3 (stereo not drawn) | n | n | n | n | n
Cc1noc(/C=C/N(C)C)c1S(=O)(=O)N1CCN(c2ccccc2)CC1 | n | n | n | n | n
FC(F)(F)c1ccc(N2CCOCC2)c(Nc2nc3ccccc3n3cnnc23)c1 | u | 2.72 | n | n | u
COC(=O)c1ccc(CSc2nc3c(cnn3-c3ccc(F)cc3)c(=O)[nH]2)o1 | n | n | n | n | n
CCCN1Cc2cccc(C(=O)Nc3ccc(OC)c(OC)c3)c2C1=O | n | n | n | n | n
CCCN1Cc2cccc(C(=O)Nc3ccc(CN4CCCC4)cc3)c2C1=O | n | n | n | 102.3 | n
Cc1nn(-c2ccccc2)c2sc(C(=O)N3CCOCC3)cc12 | n | n | n | n | n
CC(C)n1c(=NC(=O)c2ccco2)c(C#N)cc2c(=O)n3ccccc3cc21 | n | n | n | n | n
COC(=O)c1ccc2c(c1)NC(=O)C(N1CCCC1)S2 (stereo not drawn) | u | 4.98 | n | n | u
CC(=O)C1=C(C)N=c2s/c(=C/c3ccc4c(c3)OCO4)c(=O)n2C1c1ccc(N(C)C)cc1 (stereo not drawn) | u | 8.5 | n | n | u
O=C(CCCn1c(=S)[nH]c2ccc(Br)cc2c1=O)N1CCN(c2ccccn2)CC1 | n | n | n | n | n
Nc1nc2n(n1)C(c1c(F)cccc1Cl)CC(c1ccc(F)cc1)N2 (stereo not drawn) | n | n | n | n | n
COC(=O)c1ccc2c(c1)N(Cc1nc(-c3cccc(Cl)c3)oc1C)C(=O)C1CCCN21 (stereo not drawn) | n | n | n | 81.4 | n
Cc1ccc(S(=O)(=O)N2CCCN(S(=O)(=O)C3CCS(=O)(=O)C3)CC2)cc1 (stereo not drawn) | n | n | n | n | n
Cc1cccn2c(=O)c3cc(C#N)c(=NC(=O)c4ccncc4)n(Cc4ccco4)c3nc12 | u | 4.14 | n | n | u
CCCOc1ccc(C(CC(=O)O)NC(=O)c2ccc3c(c2)OCO3)cc1 (stereo not drawn) | n | n | n | n | 88.0
COc1ccccc1C(=O)N(Cc1nc(-c2ccc(Cl)cc2)no1)C(C)C | n | n | n | n | n
SMILES | VLA-4 allo ag | Autofluor Jurkat | QS inhibitor | Proteasome disasm | VLA-4 antagonist
Cc1nnc(SCc2nc3ccccc3s2)n1-c1ccccc1 | u | 2.8 | n | u | u
COc1ccc(S(=O)(=O)C(C#N)c2nc3ccccc3nc2N2CCCC(C)C2)cc1 (stereo not drawn) | u | 2.95 | n | n | u
COc1ccccc1Cn1c(-c2ccco2)nc2nc3ccccc3nc21 | u | 2.61 | n | n | u
COc1ccc(CCNC(=O)C2CCN(Cc3nc(-c4ccc(Cl)cc4)oc3C)CC2)cc1OC | n | n | n | n | n
COC(=O)c1ccc(CSc2nc3c(cnn3-c3ccc(Cl)cc3)c(=O)[nH]2)o1 | u | n | 70.8 | n | u
COc1ccc(-c2nnc(NC(=O)c3ccc(S(=O)(=O)N4COCC4(C)C)cc3)o2)cc1 | u | 6.27 | n | n | u
COc1ccccc1N1CCN(C(=O)c2sc3nc(-c4ccccc4)cn3c2C)CC1 | u | 3.16 | n | n | u
O=C(Nc1ccon1)c1cnc2sccn2c1=O | u | 2.49 | n | n | u
CCOC(=O)C1CCN(C(=O)c2sc3nc(-c4ccccc4)cn3c2C)CC1 | u | 2.78 | n | n | u
Cc1cc(C)c2c(n1)nn1c(N3CCN(c4ccccc4C)CC3)cc(C)nc21 | n | n | n | n | n
COc1ccc(CCNC(=O)C2CCC(CNc3c(N4CCCC4)c(=O)c3=O)CC2)cc1OC (stereo not drawn) | n | n | n | n | n
Cn1c(=O)c2sccc2n2c(CCCC(=O)NCc3ccc4c(c3)OCO4)nnc12 | n | n | n | n | n
CC1(C)COCN1S(=O)(=O)c1ccc(C(=O)Nc2nnc(-c3ccc(Cl)s3)o2)cc1 | n | n | n | n | n
CCCNCC(O)COc1ccccc1C(=O)CCc1ccccc1 (stereo not drawn) | n | n | n | n | n
COc1cccc(NS(=O)(=O)c2ccc(Br)s2)c1 | u | 2.86 | n | n | u
CN1C(=O)CC(N2CCN(c3ccccc3)CC2)C1=O (stereo not drawn) | x | x | n | x | x
O=C(O)CCC(=O)c1c[nH]c2ccccc12 | n | n | n | n | n
CCCOc1ccc(C(CC(=O)O)NS(=O)(=O)c2ccc(NC(C)=O)cc2)cc1 (stereo not drawn) | n | n | n | n | n
CCCCCNC(=O)CCCCn1c(=O)[nH]c2cc(OCC)c(OCC)cc2c1=O | n | n | n | n | 77.7
CCN1CCN(C(=O)C2CCN(Cc3nc(-c4cccc(Cl)c4)oc3C)CC2)CC1 | u | n | n | n | u
COc1ccccc1-c1nnc(NC(=O)c2ccc(S(=O)(=O)N(C)C)cc2)o1 | u | 5.14 | n | n | u
COCCN(CCOC)S(=O)(=O)c1ccc(C(=O)Nc2nnc(C3CC3)o2)cc1 | n | n | n | n | n
CSc1cccc(-n2cc(-c3ccc4c(c3)OCO4)[nH]c2=O)c1 | n | n | n | n | n
COC(=O)c1ccc2c(c1)NC(=O)C(N1CCCCC1)S2 (stereo not drawn) | u | n | n | n | u
CC(=O)Nc1ccccc1N(C)S(=O)(=O)c1ccc(C)cc1 | n | n | n | n | n
Cc1nn(-c2ccccc2)c2sc(-c3n[nH]c(=S)o3)cc12 | n | n | 59.9 | n | n
Cn1c2c(c(=O)n(C)c1=O)C(c1ccccc1OC(F)F)C1=C(CCCC1=O)N2 (stereo not drawn) | u | n | n | n | u
COc1cccc2c1C(=O)c1c(O)c3c(c(O)c1C2=O)C[C@@](O)(C(=O)CO)C[C@@H]3O[C@H]1C[C@H](N)[C@H](O)[C@H](C)O1 | u | 6.26 | n | u | u
